Reference: PubChem BioAssay (NCATS)
Records with an inconclusive call do not appear. Entries that show only a call come without a potency. Calls of active or inactive are those of the source. Calls follow the shape of the dose curve; as a rule, active = well fitted inhibition curve with a large enough effect; inconclusive = small, poorly fitted or top-dose-only effect; inactive = flat fitted curve, though single readings scatter.

Each compound was assayed on Zika virus NS2B-NS3 protease (assay: Primary screen GU AMC qHTS for Zika virus inhibitors (AID 1347154; also: nearly all actives have a fitted effect of over 70% in size)). Conditions: Zika NS2B-NS3 unlinked protease, AMC fluorogenic substrate; series mostly up to 54.1 µM.
Method in brief: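 Fluorogenic AMC-substrate cleavage by noncovalent NS2B-NS3 protease complex (25 nM, pH 8.0 Tris buffer with Tween 20) followed for 15 minutes at room temperature (~20% conversion). Percent inhibition from ex340/em450 signal change, fitted by 4-parameter Hill equation.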
In the case of `C/C=C/c1ccc(O)c(OC)c1`, the Potency is reported as “inactive”. `CCCCCCCCCCCCCC[N+](C)(C)Cc1ccccc1` was tested, and the Potency was “inactive”. In the case of `CN1CCN(C2=Nc3ccccc3Sc3ccc(Cl)cc32)CC1`, the Potency is reported as “inactive”. `COc1cc(C(=O)N2CCCCCCC2)cc(OC)c1OC` was tested, and the Potency was “inactive”. In the case of `CCN1CCCC(OC(=O)C(c2ccccc2)c2ccccc2)C1` (stereo not given), the Potency is reported as “inactive”. With `Cc1cc(-c2ccccc2)nnc1NCCN1CCOCC1` the Potency was “inactive”. For `CC(=O)Nc1ccc(OC(=O)c2ccccc2OC(C)=O)cc1`, the Potency was “inactive”. With `CO[C@]12C[C@@H](COC(=O)c3cncc(Br)c3)CN(C)[C@@H]1Cc1cn(C)c3cccc2c13` the Potency was “inactive”. With `NS(=O)(=O)c1cc2c(cc1Cl)NC(CC1CCCC1)NS2(=O)=O` (stereo not given) the Potency was “inactive”. For `CCN(CC)CCNC(=O)c1cc(Br)c(N)cc1OC`, the Potency was “inactive”. With `O=C(Nc1cccc(C2=NCCN2)c1)Nc1cccc(C2=NCCN2)c1` the Potency was “inactive”. With `CCCCCN=C(N)N/N=C/c1c[nH]c2ccc(OC)cc12` the Potency was “inactive”. `COc1cc(NS(=O)(=O)c2ccc(N)cc2)ncn1` was tested, and the Potency was “inactive”. For `COc1ccc2c(c1)c1c3n2CCN(C)C3=NCC1`, the Potency was “inactive”. In the case of `COc1ccc(CCN(C)CCCN2CCc3cc(OC)c(OC)cc3CC2=O)cc1OC`, the Potency is reported as “inactive”. `CC(=O)Nc1ccc(S(=O)(=O)Nc2ccc([N+](=O)[O-])cc2)cc1` was tested, and the Potency was “inactive”. With `CC(=O)NCCCCCC(=O)O` the Potency was “inactive”. In the case of `CCN1CCN(C(=O)N[C@@H](C(=O)N[C@@H]2C(=O)N3C(C(=O)O)=C(CSc4nnnn4C)CS[C@H]23)c2ccc(O)cc2)C(=O)C1=O`, the Potency is reported as “inactive”. For `CCCCCCCCCCCCCC(=O)OC(C)C`, the Potency was “inactive”. With `Cn1c(=O)c2[nH]c(Br)nc2n(C)c1=O` the Potency was “inactive”. With `O=C(CCN1CCN2CCCC2C1)N1c2ccccc2Sc2ccc(Cl)cc21` (stereo not given) the Potency was “inactive”. `O=C1C(=O)c2ccccc2C(O)=C1C1CCC(c2ccc(Cl)cc2)CC1` (stereo not given) was tested, and the Potency was “inactive”. `CCOc1ccc(NC(C)=O)cc1` was tested, and the Potency was “inactive”. For `CN1CCN(C2=Nc3cc(F)ccc3Cc3ccccc32)CC1`, the Potency was “inactive”. For `O=C1C(O)=C(O)C(=O)C(O)=C1O`, the Potency was “inactive”.
